The list is not random: actives were taken first. Their share in the collection is about 1.2%.
Pemphigus Ab inh: blocks pemphigus antibody binding to human desmoglein-3 | P32926 | DSG3-coupled beads, scFv-anti-DSG3-GFP binding, flow cytometry; hits give low values | binding (percent of control), % at 10 µM | 310,000 compounds, 0.48% hits | AID 588358;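 active = binding more than 3 SD below its plate's average and above zero; inconclusive = below that plate limit but binding exactly zero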;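 note: hits lower antibody fragment binding to DSG3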
Target sequence (P32926 whole entry, looked up, the tested form may be a part): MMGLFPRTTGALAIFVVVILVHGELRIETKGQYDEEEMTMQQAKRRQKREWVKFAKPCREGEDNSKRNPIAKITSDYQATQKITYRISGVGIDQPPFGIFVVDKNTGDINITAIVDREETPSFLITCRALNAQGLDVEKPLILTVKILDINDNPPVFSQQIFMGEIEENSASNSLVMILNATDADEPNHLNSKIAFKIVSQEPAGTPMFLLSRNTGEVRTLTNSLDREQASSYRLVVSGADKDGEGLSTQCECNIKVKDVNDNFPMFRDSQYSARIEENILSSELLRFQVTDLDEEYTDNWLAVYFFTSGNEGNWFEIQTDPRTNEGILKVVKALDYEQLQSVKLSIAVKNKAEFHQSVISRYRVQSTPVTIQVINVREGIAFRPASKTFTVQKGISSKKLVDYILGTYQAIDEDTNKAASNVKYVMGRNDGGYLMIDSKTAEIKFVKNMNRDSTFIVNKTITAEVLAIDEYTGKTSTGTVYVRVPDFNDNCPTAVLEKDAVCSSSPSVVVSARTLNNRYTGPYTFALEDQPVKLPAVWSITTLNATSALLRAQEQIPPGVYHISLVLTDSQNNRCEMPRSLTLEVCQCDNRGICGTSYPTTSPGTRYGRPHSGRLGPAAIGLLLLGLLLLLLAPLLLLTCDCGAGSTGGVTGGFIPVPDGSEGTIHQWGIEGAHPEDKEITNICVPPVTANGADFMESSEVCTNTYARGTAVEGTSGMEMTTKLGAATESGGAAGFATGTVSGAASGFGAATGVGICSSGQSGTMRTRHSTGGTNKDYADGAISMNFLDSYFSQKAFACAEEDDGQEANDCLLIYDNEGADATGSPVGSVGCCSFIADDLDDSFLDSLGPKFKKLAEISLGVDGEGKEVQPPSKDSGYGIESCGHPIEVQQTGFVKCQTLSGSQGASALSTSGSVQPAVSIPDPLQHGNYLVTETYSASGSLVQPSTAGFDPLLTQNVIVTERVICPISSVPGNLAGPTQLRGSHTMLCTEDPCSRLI
RPL19A-GFP yeast: alters RPL19A-GFP fluorescence in TOR pathway yeast screen | S. cerevisiae RPL19A-GFP strain, flow cytometry, 3 h; hits give low values | percent response vs DMSO, % at 10 µM | 330,000 compounds, 0.3% hits | AID 2025;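 active = percent response vs DMSO below 50%; inconclusive = fewer than 70 events counted for the yeast strain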;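 note: median channel GFP fluorescence of the barcoded RPL19A-GFP strain; lower means less RPL19A-GFP as with rapamycin TOR inhibition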
AGP1 TOR yeast: modulators of TOR pathway AGP1-GFP in S. cerevisiae; S. cerevisiae AGP1-GFP multiplex flow cytometry, 3 h; GFP as percent of DMSO wells; GFP response vs DMSO, % at 10 µM; 320,000 compounds, 0.02% hits; AID 2066;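 active = GFP response relative to DMSO above a set limit, near screen average plus 3 SD, cut at about 150% in these data; inconclusive = fewer than 70 cells counted for the yeast strain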;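 note: median GFP channel fluorescence of the gated AGP1 strain per well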
LAP4-GFP MLPCN: modulators of TOR pathway LAP4-GFP in S. cerevisiae | GFP response vs DMSO, % at 10 µM | AID 2023 | 320,000 compounds, 0.34% hits | S. cerevisiae LAP4-GFP multiplex, flow cytometry GFP, 3 h; median GFP as percent of DMSO wells;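 active = GFP response vs DMSO above a set limit, about the screen mean plus 3 SD, cut at about 150% in these data; inconclusive = under 70 cell events counted for the yeast strain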
CIT2 TOR yeast: yeast TOR pathway CIT2-GFP modulation | 320,000 compounds, 0.065% hits | S. cerevisiae CIT2-GFP strain, flow cytometry, 3 h; 100 means same as DMSO wells | GFP response vs DMSO, % at 10 µM | AID 2029;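 active = GFP response relative to DMSO above a set limit, near the screen mean plus 3 SD, cut at about 150% in these data; inconclusive = Fewer than 70 cells measured for a yeast strain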;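 note: ratio of well median GFP fluorescence to mean of DMSO wells on the plate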
MEP2 TOR yeast: alters MEP2-GFP fluorescence in TOR pathway yeast screen; S. cerevisiae MEP2-GFP strain, flow cytometry GFP, 3 h; 100% = DMSO control level; 330,000 compounds, 0.51% hits; GFP response vs DMSO, % at 10 µM;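 active = GFP response versus DMSO above a set limit, roughly screen mean plus 3 SD, cut at about 180% in these data; inconclusive = fewer than 70 cells counted for a yeast strain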;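 note: median GFP fluorescence of the barcode-gated MEP2-GFP cells per well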
LAP4 cherry2: reconfirmed LAP4-GFP TOR pathway modulator in yeast; S. cerevisiae LAP4-GFP strain, flow cytometry GFP, 3 h; shares compounds with LAP4-GFP MLPCN; GFP response vs DMSO, % at 10 µM; 590 compounds, 20% hits; AID 2621;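 active = GFP signal as percent of the solvent control above about 150%, meaning raised reporter expression, limit read from the data; inconclusive = fewer than 70 cells counted in the well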
MEP2 cherry2: yeast MEP2-GFP modulation, second cherry pick | 590 compounds, 10% hits | S. cerevisiae MEP2-GFP strain, flow cytometry GFP, 3 h | GFP response vs DMSO, % at 10 µM | shares compounds with LAP4-GFP MLPCN;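 active = GFP signal above 150% of the solvent control wells, that is a rise of more than half; inconclusive = fewer than 70 yeast cells counted in the well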;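 note: median channel GFP fluorescence of all gated yeast cells per well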
RPL19A-GFP pick2: second confirmation of modulators of TOR reporter RPL19A-GFP in yeast | GFP response vs DMSO, % at 10 µM | AID 2623 | shares compounds with LAP4-GFP MLPCN | 590 compounds, 3% hits | S. cerevisiae RPL19A-GFP strain, flow cytometry GFP, 3 h; hits give low values; 100% means same as DMSO wells;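 active = under 65% GFP response relative to DMSO; inconclusive = yeast strain with under 70 measured events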;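 note: median GFP channel fluorescence per well over the all cells gate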
CIT2 GFP CP2: reconfirmed modulator of CIT2-GFP TOR reporter in yeast; shares compounds with LAP4-GFP MLPCN; S. cerevisiae CIT2-GFP strain, flow cytometry GFP, 3 h; DMSO control wells read 100%; GFP response vs DMSO, % at 10 µM; 590 compounds, 8% hits; AID 2624;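 active = GFP response vs DMSO above about 150%, limit read from the data; inconclusive = fewer than 70 events counted for a yeast strain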;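 note: median green fluorescence per well over all gated yeast cells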
AGP1-GFP pick2: second confirmation of modulators of TOR reporter AGP1-GFP in yeast; 590 tested, under 10 active; S. cerevisiae AGP1-GFP strain, flow cytometry GFP, 3 h; shares compounds with LAP4-GFP MLPCN; percent response vs DMSO, % at 10 µM;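 active = over 150 percent of DMSO response; inconclusive = yeast strain measured with under 70 events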;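 note: median GFP channel fluorescence over all cells without mother daughter split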
s288c autofluor: counter-screen for compound autofluorescence in yeast s288c cells; shares compounds with LAP4-GFP MLPCN; 610 tested, under 10 active; AID 2757; fluorescence change (kMESF span) at 33 µM; S. cerevisiae s288c, 520 nm autofluorescence, flow cytometry, 3 h; hits give high values; zero means same as solvent-only cells;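 active = fluorescence span over the dose series, or activity score, above about 33, limit read from the data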
Each line names hits and unclear results; the compound was inactive in the other large screens (follow-up assays come after a bar, where shown); ! = repeats disagree; [ ] = dose if it differs, or a comment.

O=C1NC(=S)NC(=O)C1=Cc1ccc2c(c1)CCN2CCCCl	Pemphigus Ab inh 58, LAP4-GFP MLPCN 245 | s288c autofluor inactive
O=C1NC(=O)N(c2cccc(Cl)c2)C(=O)/C1=C\c1ccc(Sc2nc3ccccc3[nH]2)o1	none
CC[C@H](C)/C=C(C)/C=C/C1=CC2=C(Cl)C(=O)[C@](C)(OC(C)=O)C(=O)C2=CO1	RPL19A-GFP yeast 38.4[may fluoresce violet], CIT2 TOR yeast inconclusive
COc1ccc(S(=O)(=O)N2Cc3cnnn3-c3ccccc3C2C#N)cc1 (stereo unspecified)	none (no result: RPL19A-GFP yeast, AGP1 TOR yeast, LAP4-GFP MLPCN, CIT2 TOR yeast, MEP2 TOR yeast)
COc1ccc(N2C(=O)/C(=C/c3cccs3)C(=O)NC2=S)cc1	none | LAP4 cherry2 inactive | MEP2 cherry2 inactive | RPL19A-GFP pick2 63.5 | CIT2 GFP CP2 inactive | AGP1-GFP pick2 inactive | s288c autofluor inactive
CC(C)S(=O)(=O)N1Cc2ccccc2-n2nncc2C1	none (no result: RPL19A-GFP yeast, AGP1 TOR yeast, LAP4-GFP MLPCN, CIT2 TOR yeast, MEP2 TOR yeast)
c1ccc(NC2=NCCS2)cc1	none
Nc1ccc(N=Nc2ccccc2)cc1	LAP4-GFP MLPCN 190.0
N#CCCn1cc(C(=O)NCc2ccccc2)c(-c2ccccc2)n1	none
O=C1NC(=O)N(CCc2ccc(F)cc2)C(=O)/C1=C/c1cccs1	LAP4-GFP MLPCN 172 | s288c autofluor inactive
COc1cc(/C=C/[N+](=O)[O-])ccc1O	LAP4-GFP MLPCN 245 | LAP4 cherry2 191 | MEP2 cherry2 inactive | RPL19A-GFP pick2 inactive | CIT2 GFP CP2 inactive | AGP1-GFP pick2 inactive | s288c autofluor inactive
CC[C@@]1(O)C(=O)OCc2c1cc1n(c2=O)Cc2cc3ccccc3nc2-1	LAP4-GFP MLPCN 160.1 (no result: Pemphigus Ab inh)
CN1[C@@H]2CC[C@H]1CC(OC(=O)C1C=Nc3ccccc31)C2 (stereo partly specified)	LAP4-GFP MLPCN 185.7, MEP2 TOR yeast 177.3
CCCCCc1nc2ccccc2c(=O)n1-c1ccc(Cl)cc1[N+](=O)[O-]	none
C=CCN1C(=O)/C(=C/c2cccs2)C(=O)NC1=S	LAP4-GFP MLPCN 204 | LAP4 cherry2 inactive | MEP2 cherry2 inactive | RPL19A-GFP pick2 inactive | CIT2 GFP CP2 inactive | AGP1-GFP pick2 inactive | s288c autofluor inactive
CCC(=NCCCN(C)C)c1c(O)n(-c2ccc(OC)cc2)c(=O)[nH]c1=O	LAP4-GFP MLPCN 156 (no result: Pemphigus Ab inh) | LAP4 cherry2 inactive | MEP2 cherry2 inactive | RPL19A-GFP pick2 inactive | CIT2 GFP CP2 inactive | AGP1-GFP pick2 inactive
N#CC(C#N)=NNc1ccc(-n2ccc(C(F)(F)F)n2)cc1	LAP4-GFP MLPCN 198.0
C[N+]1(CC2COC(c3ccco3)O2)CCCCC1 (stereo unspecified)	CIT2 TOR yeast inconclusive, MEP2 TOR yeast 249.1[may fluoresce violet]
CN=C1CN(O)C(c2ccccc2)=c2cc(Cl)ccc2=N1	none
O=C1NC(=O)N(CCC2=CCCCC2)C(=O)/C1=C\c1cccs1	none
O=C(O)c1cc[c]([Hg][Cl])cc1	LAP4-GFP MLPCN 255 | LAP4 cherry2 190 | MEP2 cherry2 193 | RPL19A-GFP pick2 inactive | CIT2 GFP CP2 inactive | AGP1-GFP pick2 inactive | s288c autofluor inactive
